Reference: paper PMC12136788
Where a chain is given by its changes, count along the chain named. Over roughly 24,000 sequences, “enrichment r” has its median near 0.99; the highest 2% begin near 3.7. The entries come from a sample that favours the highest values as a whole.

B1: chr2:9725471:9725472:-_ENSG00000134308_ENST00000238081|hu_hu|FALSE|FALSE (ssRNA)
RNA: GGGAGUUCUACAGUCCGACGAUCUGCCGCAUCACAUUCUUCUCCUGCACUGUCUGAUGUCCAAAGUGUUAGGUUGUCUCUAAGCAACUGCAUGAUGAGGGUGCUGUCUUUGUAUGAGUCUUCAUUCAGUGUAUCAAGUUCAGCCAACAGAGGAUUGAGCAUCA
B2: 27821128_27827609_1759_CDS_ENSMUSG00000022263_ENSMUST00000090247|mouse|control|control (ssRNA)
RNA: GGGAGUUCUACAGUCCGACGAUCGCCCUGGUGAUGAUGAAUGGCGUCUUCCAGGUCCUGCAGCUCCGAGGGAAGGUCUACUUCACCACAGGCCUUACACCACGAGUCCACGUUGCUCAUGUACUUCUCAGCCUUCUGGUGAAACAACAGAGGAUUGAGCAUCA
B3: chr8:21961785:21961786:+_ENSG00000158863_ENST00000289921|hu_hu|FALSE|FALSE (ssRNA)
RNA: GGGAGUUCUACAGUCCGACGAUCGCACUGAGGAGAGGGGAGGGUCUGUGACUCCCAAACCCUCGAAUAUUUUAUGAAUCUAAGAGUCCAGACGCAGUUCAUCCACGGAGAUCUGCGCCCCGUCCACACCAACACCCACGUUUGCAACAGAGGAUUGAGCAUCA
B4: chr2:216981417:216981418:+_ENSG00000079246_ENST00000392132|hu_hu|hu_hu_hu_mus_True|8_48 (ssRNA)
RNA: GGGAGUUCUACAGUCCGACGAUCCUGAUACUGGUCCUUGCCAGCAAGGGCAUUAUCAGUGCCAUCUGUGCCAUAGAGGACUAACGCAAUCUCAUCCUUGCUCUCCGAAAAUACCUGUCGUUGGACAAACAUGGUUAUCACUUUCAACAGAGGAUUGAGCAUCA
B5: chr7:65705844:65705845:+_ENSG00000169902_ENST00000304842|hu_mus|hu_hu_hu_mus_False|18_108 (ssRNA)
RNA: GGGAGUUCUACAGUCCGACGAUCAAAAGGAUCUUUAUUACAUAAAUAAGGUGCCGGCUCCCCAUGUUUAACAAUGACCUCCAGAAGGAAGGCUUGCAUGGCAGAAUCUAGCACUUCAUCAGUAACACCCGCCUCAUCCAAGCGCAACAGAGGAUUGAGCAUCA
B6: chr18:43795804:43795805:+_ENSG00000152242_ENST00000321319|hu_hu|FALSE|FALSE (ssRNA)
RNA: GGGAGUUCUACAGUCCGACGAUCCUCCUCCAUCUUCAUUUCAGAAUUUCAAGUUAAAUCAUGGAGUAGAGUCUAGGAAAUGAUAUCAAAGAUGCAACAGGAAAGCAACCUGCGCUCCGCGGCGACUCCGUGCCUUCUCGCUCGCAACAGAGGAUUGAGCAUCA
B7: chr11:100882373:100882374:+_ENSMUSG00000019302_ENSMUST00000044721|mus_mus|mus_mus_mus_hu_True|38_108 (ssRNA)
RNA: GGGAGUUCUACAGUCCGACGAUCUUCCUGGUUAGUGUUGAUUUCCUUCAGUUCAUUUUCAAUCUUCUCAAAAUUGGCCUCUAAGUCAAUCAUGUCCCGAGGGAAGGGAACCUCUGGGUUUUCACCGGUGUCCAUAAUCGGAAUCAACAGAGGAUUGAGCAUCA
B8: chr1:46159212:46159213:+_ENSG00000159596_ENST00000372025|hu_mus|hu_hu_hu_mus_True|28_58 (ssRNA)
RNA: GGGAGUUCUACAGUCCGACGAUCUCUGAUCCCUCCCAAGAAAGCUAGGAAACCGGCUCCAUAAGCCAUCUGAGUGAAAGCUAAUAUGGGGAUAUAAGACUUUGUUAUCAGCAUGACAAGUGGGGGAGCAGUAAAGGGGAUUAACAACAGAGGAUUGAGCAUCA
B9: chr12:51141157:51141158:+_ENSG00000066084_ENST00000301180|hu_mus|FALSE|FALSE (ssRNA)
RNA: GGGAGUUCUACAGUCCGACGAUCUCAAAGAAAAGCAACAGAAAAUAAAAAAAAAAAAAGAAGUAGUCAUUACCAGAAGGAGGAAAAGACUAGAAGCCUGGGCAAGGCAUGAAGGUGUCUGCUGCAAUUUCAGUACUCGGGACACAACAGAGGAUUGAGCAUCA
B10: chr2:49628383:49628384:+_ENSMUSG00000026764_ENSMUST00000028102|mus_mus|FALSE|FALSE (ssRNA)
RNA: GGGAGUUCUACAGUCCGACGAUCUUGGUACUGACGGGGUUUGCAGACUUGCCCUGCAAAGGACCCCUCCAUCAGACUCCAAUAGCAGCCAACAGUGGCAACAACAUGAAACAAAGUGAACACAGGUAAACACAAAAUCAUCUUCAACAGAGGAUUGAGCAUCA
B11: chr9:122046315:122046316:+_ENSMUSG00000038145_ENSMUST00000120173|mus_hu|FALSE|FALSE (ssRNA)
RNA: GGGAGUUCUACAGUCCGACGAUCUAGUUUGGUCUGGGUGUCAAUAACUUCAUAAAGGCGGACGAUGUUAGGAUGCUGCACUAGUUUCAUGCAUCUCACUUCCUGGAAAAGAUGACCAGUAGCUAGAGUGUCCAGUUUUGUCUUCAACAGAGGAUUGAGCAUCA
B12: 104520116_104520236_3471_3pUTR_ENSMUSG00000027175_ENSMUST00000111118|mouse|control|control (ssRNA)
RNA: GGGAGUUCUACAGUCCGACGAUCAAGUUAAAAUUCCAGCCUAUGUGAAAAGAGAUACAAUUUAACACAGGUGACAGGACGCUCUGCUGUUAGUUUCCCUACAUCAAAGACUAUUCCAGUACAAUGAACAGGAGGGUUUGGAAGCAACAGAGGAUUGAGCAUCA
B13: chr19:16212804:16212805:+_ENSG00000167460_ENST00000300933|hu_mus|hu_hu_hu_mus_False|88_108 (ssRNA)
RNA: GGGAGUUCUACAGUCCGACGAUCAACAAAUAUGCAAUGAAGGAAAGCAUCAAGGAUGAACAGCAUUAAAGCUCAGUCAGAAGGCACAUGGGCAACAAUGAUCACCCCAGCAUUCUCGCUUGGAAUGCUUAAAGACAAUCUGUUCAACAGAGGAUUGAGCAUCA
B14: chr1:46159212:46159213:+_ENSG00000159596_ENST00000372025|hu_mus|hu_hu_hu_mus_True|28_108 (ssRNA)
RNA: B8 RNA with U33A, A83G, U84G, U86C
B15: chr18:33597908:33597909:-_ENSMUSG00000042834_ENSMUST00000171533|mus_hu|FALSE|FALSE (ssRNA)
RNA: GGGAGUUCUACAGUCCGACGAUCCAUCAAAAGAGUACAUGGAUAAAAUAUAGAGAUAUACAGACAAUUGAUGAACAUAAACUACUAGGUUUGUUACAUCUAAAUGAAAAAAAAGGUGGGGGGGGGACUCUCAGCCUCUGCAAGCAACAGAGGAUUGAGCAUCA
B16: chr1:46159212:46159213:+_ENSG00000159596_ENST00000372025|hu_mus|hu_hu_hu_mus_True|1_28 (ssRNA)
RNA: B8 RNA with A83G, U84G, U86C, A143G
B17: chr18:33597908:33597909:-_ENSMUSG00000042834_ENSMUST00000171533|mus_hu|motif|central (ssRNA)
RNA: B15 RNA with U82G, A83G, U85G, A86G
B18: chr1:46159212:46159213:+_ENSG00000159596_ENST00000372025|hu_mus|hu_hu_hu_mus_True|28_48 (ssRNA)
RNA: B8 RNA with A83G, U84G, U86C, G90A
B19: chr16:94664806:94664807:+_ENSMUSG00000040785_ENSMUST00000117648|mus_mus|FALSE|FALSE (ssRNA)
RNA: GGGAGUUCUACAGUCCGACGAUCAUUAGGACUCUCAAAGUAUGCAGCGGCAUUUUCAUCUGCUCUGUUGCUGGCUACAAAAGAUGGCACCACUGGCAUGGAUCUUUGCAUUGGAUACUCAGAAGAAAUGUUGGCCAAAGGUGUCAACAGAGGAUUGAGCAUCA
B20: 15109990_15111016_889_CDS_ENSG00000179889_ENST00000396410|human|control|control (ssRNA)
RNA: GGGAGUUCUACAGUCCGACGAUCUGAGGAGACAUAACCCAGAGCCAAUGUUGCCAGAUUCACACCCUCCACAUGAAGCCAUAUGCCAUACUGCUCACAGAGUUCUUUCAAUCUCCCAAUCUUGUCUGUGUGUCCUACUGCUGCCAACAGAGGAUUGAGCAUCA
B21: 17503471_17513584_185_CDS_ENSG00000151552_ENST00000428702|human|control|control (ssRNA)
RNA: GGGAGUUCUACAGUCCGACGAUCCUUAAAGAGAGACUUGGAUUUGGCAUUGCCCCCGGCCCAUCCUCCAGCAACGCAAAGAAUUGCAUCCACCUUCUCUUCACCCAAGAGCUUUCCAACCUCAGCAGUCACCCAGUUGCGGGCCAACAGAGGAUUGAGCAUCA
B22: chr10:33190432:33190433:-_ENSG00000150093_ENST00000302278|hu_mus|hu_hu_hu_mus_True|1_98 (ssRNA)
RNA: GGGAGUUCUACAGUCCGACGAUCUACAUUUUCCAAACCUGCACAUGAAUAAAACCCUGGCCACAGAGCCCCAAAACUACCCUACUGUGACUAAGAUGCUGCUGCUGUGAGCUUGGUGUUGCAAAAUCCGCCUGAGUCAGUACUCAACAGAGGAUUGAGCAUCA

Biological target: T1, UNK ZnF1-3 (human, UniProt Q9C0B0 31-174)
T1 sequence: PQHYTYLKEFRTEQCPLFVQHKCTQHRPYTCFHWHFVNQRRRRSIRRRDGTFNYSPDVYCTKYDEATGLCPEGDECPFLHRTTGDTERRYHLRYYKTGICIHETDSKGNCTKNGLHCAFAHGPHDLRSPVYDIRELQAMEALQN
Experiment: nsRBNS (natural sequence RNA bind-n-seq); RBNS binding buffer (assumed for nsRBNS): 25 mM Tris pH 7.5, 150 mM KCl, 3 mM MgCl2, 0.01% Triton X-100, 500 ug/ml BSA, 20 U/ml SUPERase-In, 4 C; UNK is unkempt and MSI1 is Musashi-1; names of the RNAs are library labels; protein concentration not given here; high values mean tight binding

Binder | binding signal [enrichment R]
B1 | 0.929
B2 | 0.482
B3 | 1.03
B4 | 0.64
B5 | 0.624
B6 | 0.921
B7 | 0.664
B8 | 1.32
B9 | 4.07
B10 | 0.994
B11 | 0.873
B12 | 1.5
B13 | 1.33
B14 | 1.36
B15 | 13.4
B16 | 3.95
B17 | 6.29
B18 | 1.5
B19 | 1.22
B20 | 1.36
B21 | 1.33
B22 | 1.13
